# HT1080NT lethal – kills 2HG-producing HT-1080-NT fibrosarcoma cells; HT-1080-NT fibrosarcoma viability, CellTiter-Glo ATP luminescence, 48 h; 1.6% of 360,000 active; Potency, µM (titrated, usually from 46.1 µM), for the others: top-dose activity, negative = less viability, hits mostly cytotoxic;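 also: NT is the 2HG producing partner of a matched IDH1 knockdown line; potency is read from the fitted curve at half-maximal effect; 0% = DMSO-treated cells and -100% = media-only wells without cells; nearly all actives have a fitted effect of over 55% in size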
#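 Read-out is CellTiter-Glo luminescence after 10 minutes at room temperature, following 48 hours' compound treatment of HT-1080-NT cells (750 cells/well, RPMI, 5% FBS, 37 degrees C).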
# DT40 TDP1 CPT – growth inhibition of DT40 Tdp1-/-;hTDP1 cells with camptothecin (screen for TDP1 inhibitors); chicken DT40 Tdp1-/-;hTDP1 cells + 20 nM CPT, ATP luminescence, 48 h; 12% of 420,000 active; AID 686979; Potency, µM (titrated, usually from 46.2 µM), without a hit: top-dose activity change, negative = growth inhibition, hits mostly inhibitors; also: potency is read from the fitted curve at half-maximal effect; nearly all actives have a fitted effect of over 55% in size
#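 Chicken DT40 Tdp1-/- cells stably complemented with human TDP1 were seeded at 400 cells/well in medium containing 20 nM camptothecin, exposed to pin-transferred compounds, and grown at 37 °C for at least 48 hr. Viability was read as ATP luminescence.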
# HT1080 IDH1KD tx – HT-1080 IDH1 knockdown cell toxicity (counter line). Potency, µM (doses to about 46.1 µM), without a hit: top-dose activity, negative = toxicity, most hits filed as cytotoxic. HT-1080 IDH1 knockdown viability, ATP luminescence, 48 h. 2% of 360,000 active. AID 686971;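 also: potency is read from the fitted curve at half-maximal effect; 0% = DMSO wells and -100% = cell-free medium wells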
#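 Viability of IDH1-knockdown HT-1080 fibrosarcoma cells was assessed by CellTiter-Glo after 48 h at 37 °C with titrated compound; concentration-effect curves were classified by fit quality and response size.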
# DT40 TDP1 no CPT – qHTS for Inhibitors of human tyrosyl-DNA phosphodiesterase 1 (TDP1): qHTS in cells in absence of CPT; DT40 Tdp1-/- hTDP1 cells, no CPT, ATP luminescence, 48 h; Potency, µM (series often up to 46.2 µM), inactives show top-dose activity change, negative = growth inhibition, most hits filed as inhibitors; 15% of 420,000 active; also: potency is read from the fitted curve at half-maximal effect; nearly all actives have a fitted effect of over 55% in size
#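 Chicken DT40 Tdp1-/- cells complemented with human TDP1, screened without camptothecin (DMSO vehicle only), 400 cells/well. Compounds pin-transferred, cells incubated at 37 °C for at least 48 hr. Growth read as ATP-dependent luminescence (CellTiter-Glo, 30 min at RT).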
# ELG1 DNA repair – ELG1-dependent DNA repair inhibition; HEK293T ELG1-luciferase reporter, luminescence, 16 h; DNA damage induced by 5-fluorouridine; Potency, µM (top dose mostly 46.1 µM), inactives show top-dose activity change, negative = inhibition, hits mostly inhibitors; 2.3% of 330,000 active; also: potency is read from the fitted curve at half-maximal effect; nearly all actives have a fitted effect of over 55% in size
#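 Cells (2,000 per well) received 5-fluorouridine plus test compound or DMSO and were incubated 16 hr at 37 °C, 5% CO2. Luciferase activity was read by luminescence 30 min after ONE-Glo addition; signal suppression marked inhibition of damage-induced ELG1 function.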
# IL-1B inflam inh – inflammasome signaling inhibition, IL-1 beta readout; 4.7% of 360,000 active; activity change, % at 57.5 µM; THP-1 LPS/ATP IL-1B secretion, AlphaLISA, 16 h; hits give low values; in the data active = activity change below about -50%; inconclusive = mostly about -30% to -49%
#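 THP-1 cells pretreated 1 hr with compounds (up to 57.5 uM final), then stimulated with LPS (250 ng/mL final) plus ATP (1.25 mM final); secreted IL-1B measured by AlphaLISA after 16 hr, decreased signal indicating inhibition.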
# * = called active by the depositor; u = inconclusive; x = not tested or not shown; [ ] = dose if it differs, or a comment. A selection: hits, their analogues and other compounds. The true share with any hit is near 19%. Unless noted, calls follow the shape of the dose curve; as a rule, active = well fitted curve in the direction sought with a large enough effect; inconclusive = small, poorly fitted or top-dose-only effect, or another doubt; inactive = no such curve, though single readings can be large; an effect the other way counts as inactive or inconclusive. Unless noted, % is scaled to controls: 0 for no effect and ±100 for the full control effect.
SMILES,HT1080NT lethal,DT40 TDP1 CPT,HT1080 IDH1KD tx,DT40 TDP1 no CPT,ELG1 DNA repair,IL-1B inflam inh
CCOc1ccc(CCNC(=O)C2CCN(C(=O)c3cc4sccc4n3CC)CC2)cc1OCC,x,16.4µM*,x,18.4µM*,x,x
O=C1NC[C@H](CCCCN2C[C@H](Cc3ccc(O)cc3)N(CCc3ccccc3)C(=O)C2=O)N(CCc2ccc(O)cc2)C1=O,15.3%,-4.9%,10.7%,-12.7%,x,47.1
COC(=O)[C@]12CCCCC=C1N(Cc1ccccc1)C(=O)[C@H](CC(=O)N1CCSCC1)C2,12.9%,u,14.1%,u,x,-8.5
Cc1oc2cc3oc(=O)c(CCC(=O)NC4CC4)c(C)c3cc2c1C,17.1%,5.8µM*,5.3%,9.2µM*,7.6%,-15.2
Cn1c(SCc2cccc(C#N)c2)nc2ccccc2c1=O,u,u,u,u,u,-50.4*
CC(C)c1cccc(NC(=O)COC(=O)c2ccccc2OCc2cccc(Br)c2)c1,x,u,x,15.8µM*,x,x
COc1ccc(C(=O)Nc2sc3c(c2C#N)CCN(C(C)=O)C3)cc1,8.2µM*,3.26µM*,5.8µM*,4.11µM*,-7.9%,-25.4
COc1ccc(NC2=Nc3cccc4cccc2c34)cc1OC,-30.7%,23.1µM*,-0.8%,25.9µM*,-0.9%,u
O=C(COc1ccc2oc(-c3ccccc3)cc(=O)c2c1)NCc1ccco1,-15.9%,u,u,29.1µM*,u,-3.1
CN(Cc1ccc(Cl)c(Cl)c1)C(C(=O)NCc1ccccc1)c1ccco1 (stereo unspecified),-3.3%,u,-14.5%,u,x,-16.5
CC(NC(=O)c1ccc2c(c1)CCN2S(=O)(=O)c1ccc(Cl)cc1)c1ccccc1 (stereo unspecified),x,11.6µM*,x,u,x,x
O=S(=O)(c1ccc(NC(=S)N2CCCCC2CO)cc1)N1CCOCC1 (stereo unspecified),3.5%,-19.6%,2.1%,u,x,2.5
COc1ccc(-n2cnnc2SCc2csc(-c3ccccc3)n2)cc1,-2.3%,-13.9%,0.4%,-27.0%,-14.5%,8.4
CCN(CC)c1ccc(/C=N/NC(=O)c2nnn(-c3nonc3N)c2C(C)C)c(O)c1,u,5.8µM*,1.3µM*,3.26µM*,25.6%,79.9
COc1ccc(Oc2coc3cc(OC(=O)c4cccs4)ccc3c2=O)cc1,3.8%,-21.3%,7.4%[9.24 µM],-28.5%,18.8%,11.0
O=C(CCCN1C(=O)/C(=C\c2ccccc2)SC1=S)N1CCOCC1,6.3%,23.1µM*,u,u,18.3µM*,-83.9*
Cc1ccc(C)c(NC(=O)CSc2nnc(C)n3c2cc2occc23)c1,x,-8.4%,x,u,x,x
CCc1ccc(NC(=O)C2CCCN(S(=O)(=O)c3ccc4c(c3)CC(C)N4C(C)=O)C2)cc1 (stereo unspecified),7.2%,16.4µM*,-1.0%,25.9µM*,u,-4.9
Cn1cccc1C(=O)N1CCC[C@@]2(CCN(c3ccncc3)C2)C1,x,0.3%,x,-18.4%,x,x
COc1cccc(CN2CC(C(=O)NCc3ncc(C)[nH]3)CCC2=O)c1 (stereo unspecified),0.9%,3.6%,5.9%,-10.7%,4.8%,-0.5
COc1c(O)cnn(-c2ccccc2)c1=O,5.8%,3.4%,9.7%,-3.2%,u,1.7
O=C(C[C@H]1C[C@H](C(=O)N2CCCCC2)[C@@]2(CCc3ccccc3)c3[nH]c4ccc(Cl)cc4c3CCN2C1=O)NCc1ccco1,4.1%,7.31µM*,4.3%,8.2µM*,-4.3%,-19.4
COc1ccc(-c2nc(CCl)cs2)cc1OC,2.2%,4.61µM*,-0.2%,11.6µM*,16.3%,1.3
CCCCNC(=S)Nc1ccccc1Cc1ccccc1,-4.7%,u,-11.9%,u,u,-12.7
COc1cc(F)ccc1-c1csc(C(C)(O)c2ccccc2)n1 (stereo unspecified),u,u,u,18.4µM*,x,11.7
SMILES,HT1080NT lethal,DT40 TDP1 CPT,HT1080 IDH1KD tx,DT40 TDP1 no CPT,ELG1 DNA repair,IL-1B inflam inh
COc1ccc(Cn2ccc3nc(C)c(C(=O)N4CCN(c5cc(C)ccc5C)CC4)cc3c2=O)cc1,x,20.6µM*,x,23.1µM*,x,x
CCc1cccc(C)c1NC(=O)c1ccoc1C,-0.1%,u,1.3%,u,1.6%,-6.9
CCN(CC(=O)Nc1cc(S(=O)(=O)N2CCOCC2)ccc1C)Cc1ccccc1,12.2%,16.4µM*,3.3%,13µM*,-8.7%,-4.1
Cc1ccn2c(NC3CCCC3)c(-c3ccccn3)nc2c1,u,18.4µM*,u,6.51µM*,-13.7%,-96.2*
Cc1oc(-c2ccc3ccccc3c2)nc1CN(C)C(C)c1ccncn1 (stereo unspecified),-22.4%,u,-16.9%,u,9.5%,0.0
Cc1cc(C)cc(-n2c(SCC(=O)Nc3cccc(S(=O)(=O)NC4=NCCCCC4)c3)nc3ccccc3c2=O)c1,u,18.4µM*,9.0%,u,1.2%,-21.1
CCOc1ccc(NC(=O)C(=O)NCc2ccco2)cc1,x,1.4%,x,-1.6%,x,x

# Bioassay records deposited in PubChem by National Center for Advancing Translational Sciences (NCATS).
